From PubChem BioAssay (NCATS) come the findings set out here.

The nature of assay [1]: qHTS for Inhibitors of Plasmodium falciparum (DD2) proliferation (AID 504314). Note: potency is the fitted concentration of half-maximal effect. In a few lines: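 Erythrocytes infected with P. falciparum (0.3% parasitemia, 2.5% hematocrit final) were incubated with compounds for 72 h at 37C, 5% CO2. Parasite DNA was detected by SYBR Green I fluorescence after saponin/Triton lysis, normalized to artemisinin (0.29 uM) and DMSO controls.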
(In general: In qHTS, concentration-response curves come from the screen itself.)

Assay [2] can be described thus: qHTS for Inhibitors of Plasmodium falciparum (GB4) proliferation (AID 504315). Note: nearly all actives have a fitted effect of over 50% in size. Note: potency is the fitted concentration of half-maximal effect. In outline:
(§1)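 Erythrocytes infected with P. falciparum line (0.3% parasitemia, 2.5% hematocrit final) incubated with compounds 72 h at 37 °C, 5% CO2; SYBR Green lysis buffer added, fluorescence read next day. Normalized to 0.29 uM artemisinin and DMSO.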

A short description of assay [3]: qHTS for Inhibitors of Plasmodium falciparum (7G8) proliferation (AID 504316). Note: series mostly up to about 6.7 µM; nearly all actives have a fitted effect of over 65% in size. In a few lines: as §1
The nature of assay [4]: qHTS for Inhibitors of Plasmodium falciparum (HB3) proliferation (AID 504318). Note: nearly all actives have a fitted effect of over 60% in size. Note: potency is the fitted concentration of half-maximal effect. In a few lines:
as §1

A short description of assay [5]: qHTS for Inhibitors of Plasmodium falciparum (CP250) proliferation (AID 504320). In outline:
as §1

Inconclusive results are not listed. Activity calls are given as the source filed them. Calls come from the whole dose curve; as a rule, active = well fitted curve in the direction sought with a large enough effect; inconclusive = small, poorly fitted or top-dose-only effect, or another doubt; inactive = no such curve, though single readings can be large; an effect the other way counts as inactive or inconclusive.

For the compound `COC(=O)CCCC1=CC2=CC(=O)C(C)(OC(=O)c3cccs3)C(=O)C2=CN1C(CO)CO` (stereo not drawn), the Potency result in assay [1], in assay [2], in assay [3], in assay [4] and in assay [5] was “inactive” each time.

For the compound `COC(=O)CCCC1=CC2=C(c3ccccc3)C(=O)C(C)(OC(=O)C3CCCC3)C(=O)C2=CN1CC1CC1` (stereo not drawn), the Potency entry in assay [1], in assay [2], in assay [3], in assay [4] and in assay [5] was “inactive” each time.

Consider `COC/C=C/C1=CC2=CC(=O)C(C)(OC(=O)c3cnc4ccccc4n3)C(=O)C2=CN1CCc1c[nH]c2ccccc12` (stereo not drawn), for which the Potency result in assay [1], in assay [2] and in assay [4] was “inactive” each time.

`CCOC(=O)CN1C(=O)N[C@@H](c2ccccc2)[C@H](C(=O)OC)[C@H]1C`: the Potency entry in assay [1], in assay [2], in assay [3], in assay [4] and in assay [5] was “inactive” each time.

Consider `COC(=O)C1=C(C(=O)OC)[C@@H]2N(Cc3ccccc3)c3ccccc3[C@@]23C[C@@H](C(=O)OC)N(C(=O)C2CCC2)C3=N1`, for which the Potency entry in assay [1], in assay [2], in assay [3], in assay [4] and in assay [5] was “inactive” in each case.

As to `CCCCc1nc2c(c3c1C[C@H](C)OC3)CN(C(=O)COC)CC2`, the Potency result in assay [1], in assay [2], in assay [3], in assay [4] and in assay [5] was “inactive” each time.

As for `C=CCN1C=C2C(=O)C(C)(OC(=O)CCC(=O)OC)C(=O)C=C2C=C1C1CC1` (stereo not drawn), the Potency result in assay [1], in assay [2], in assay [3], in assay [4] and in assay [5] was “inactive” throughout.

As for `CC1(OC(=O)C2CCCC2)C(=O)C=C2C=C(c3ccsc3)N(CCCCO)C=C2C1=O` (stereo not drawn), the Potency result in assay [1], in assay [2], in assay [3], in assay [4] and in assay [5] was “inactive” each time.

Regarding `CC[C@@H](C)CN1C(=O)N[C@@H](CCc2ccccc2)C(C(C)=O)=C1C`, the Potency entry in assay [1], in assay [2] and in assay [4] was “inactive” in each case.

For `CCN1C(=O)NC(c2ccco2)C(C(=O)OC)=C1C` (stereo not drawn), the Potency result in assay [1], in assay [2], in assay [3], in assay [4] and in assay [5] was “inactive” throughout.

Turning to `COC(=O)CCC(=O)OC1(C)C(=O)C2=CN(CC3CC3)C(c3ccc(OC)cc3)=CC2=C(Br)C1=O` (stereo not drawn), the Potency entry in assay [1], in assay [2], in assay [3], in assay [4] and in assay [5] was “inactive” each time.

Regarding `CC1(OC(=O)CCc2ccccc2)C(=O)C=C2C=C(c3ccc(C#N)cc3)N(CCc3ccccn3)C=C2C1=O` (stereo not drawn), the Potency entry in assay [1], in assay [2] and in assay [4] was “inactive” in each case.

In the case of `CCOC(=O)CN1C(=O)N[C@@H](c2ccco2)C(C(C)=O)=C1C`, the Potency result in assay [1], in assay [2], in assay [3], in assay [4] and in assay [5] was “inactive” in each case.

`CCOC(=O)CN1C(=O)N[C@@H](c2cccc(F)c2)C(C(C)=O)=C1C`: the Potency entry in assay [1], in assay [2], in assay [3], in assay [4] and in assay [5] was “inactive” in each case.

As to `CCOC(=O)CN1C(=O)N[C@@H](c2ccco2)C(C(=O)OC)=C1C`, the Potency entry in assay [1], in assay [2], in assay [3], in assay [4] and in assay [5] was “inactive” each time.

For `C[C@H]1Cc2c(-c3ccccc3)nc3c(c2CO1)CN(S(=O)(=O)c1ccc(C#N)cc1)CC3`, the Potency result in assay [1], in assay [2], in assay [3], in assay [4] and in assay [5] was “inactive” in each case.

Regarding `COC(=O)[C@@H]1[C@@H](C)N(Cc2ccccc2)C(=O)N[C@H]1c1ccccc1`, the Potency result in assay [1], in assay [2], in assay [3], in assay [4] and in assay [5] was “inactive” throughout.

As for `COC(=O)CCC(=O)OC1(C)C(=O)C2=CN(CCN3CCOCC3)C(c3ccc(OC)cc3)=CC2=C(Br)C1=O` (stereo not drawn), the Potency entry in assay [1], in assay [2], in assay [3], in assay [4] and in assay [5] was “inactive” each time.

Turning to `CCCC[C@]12Cc3c(ccc4ccccc34)[C@H](O1)C1=C(O2)C(=O)c2ccccc2C1=O`, the Potency is 1.69 µM (active) in assay [1], 1.69 µM (active) in assay [2] and 1.51 µM (active) in assay [4].

With `COC(=O)C1=C(C(=O)OC)[C@@H]2N(Cc3ccccc3)c3ccccc3[C@@]23C[C@@H](C(=O)OC)N(C(=O)c2ccco2)C3=N1`, the Potency result in assay [1], in assay [2], in assay [3], in assay [4] and in assay [5] was “inactive” in each case.

Turning to `COC/C=C/C1=CC2=CC(=O)C(C)(OC(=O)c3cnc4ccccc4n3)C(=O)C2=CN1CCCOC(C)C` (stereo not drawn), the Potency entry in assay [1], in assay [2] and in assay [4] was “inactive” throughout.

As to `Cc1ccccc1Nc1oc(-c2ccccc2)nc1-c1ccc(C(F)(F)F)cc1`, the Potency entry in assay [1], in assay [2], in assay [3], in assay [4] and in assay [5] was “inactive” in each case.

With `CCN1C(=O)N[C@@H](c2cccc(C(F)(F)F)c2)[C@H](C(=O)OC)[C@H]1C`, the Potency result in assay [1], in assay [2] and in assay [4] was “inactive” in each case.

For the compound `COC(=O)C1=C(C(=O)OC)[C@@H]2Nc3ccccc3[C@@]23C[C@@H](C(=O)OC)N(C(=O)NC2CCCC2)C3=N1`, the Potency entry in assay [1], in assay [2], in assay [3], in assay [4] and in assay [5] was “inactive” each time.
